Results on 46 compounds are retold here after ChEMBL document CHEMBL3988442, “University of Dundee, Small-Polar-MMV Screening Library” (2021).

This assay concerns Trypanosoma brucei. The assay is described as follows: Trypanosoma brucei 72 hour study. It counts as functional, organism-based. Also noted: scale not given: in the data most compounds retested in dose-response had high values.

Each structure is given as a SMILES string. The whole screen tested about 66,000 compounds, of which about 960 (1.5%) showed an effect of 50% or more. Shown is part of a subset that was picked to be rich in strong results.

Turning to `CCN(Cc1noc(CC(C)C)n1)Cc1ccccc1Cl`, the “Percent Effect” value (30.3 µM, […]) was 100%. Same read-out and setting: as for `CCN(Cc1noc(CC(C)C)n1)Cc1ccccc1C(=O)O`, the figure is 12.17%. For `COc1cccc(CN2CCCC(c3nn(C)c4nccnc34)C2)c1.Cl` (configuration not stated), for the setting “30.3 µM, […]”, the “Percent Effect” value is -9.344%. The same measure, in the same setting: the figure for `Cc1cnc(CN2C[C@H]3C[C@H](Oc4ccccc4)C[C@H]3C2)cn1` is -12.87%; for `Cc1nc(COCc2cnc3n2CCN(C)C3C)cs1.O=C(O)C(F)(F)F` (configuration not stated) it is 14.84%. With `Cc1nc(COCc2cnc3n2CCN(C2CCC2)C3C)cs1.O=C(O)C(F)(F)F` (configuration not stated), the “Percent Effect” value (30 µM, 30.03 µM) was -3.887%. On to `Cc1nc(COCc2cnc3n2CCN(CC2CCC2)C3C)cs1.O=C(O)C(F)(F)F` (configuration not stated), for which the “Percent Effect” value (30 µM, 30.03 µM) turned out to be 77.97%. On to `O=C(NCc1ccco1)[C@H]1C[C@@H]2CCN(c3cccc(F)c3)C[C@H]2O1.O=C(O)C(F)(F)F`, for which the “Percent Effect” value (30.3 µM, […]) is 0.588%. The same measure, in the same setting: the figure for `COc1ccc(-c2nc(CN3CCCC(OC)C3)c(C)o2)c(F)c1` (configuration not stated) is 99.32%.

As for `COCc1ncn(Cc2nc(-c3ccc(OC)cc3F)oc2C)n1`, the “Percent Effect” value (30.3 µM, […]) is -22.44%. The same measure, in the same setting: as for `CCCOC1CCCN(Cc2nc(-c3ccc(F)cc3F)oc2C)C1` (configuration not stated), the figure is 19.33%. As to `Cc1nnc(CN2C[C@H]3CC[C@@H]2CN(C2Cc4ccccc4C2)C3)o1`, the “Percent Effect” value (30 µM, 30.03 µM) worked out at 19.71%. For the compound `COCC1N(C(=O)c2ccco2)[C@H]2CC[C@]1(O)CC2` (some centres not stated), the “Percent Effect” value (30.3 µM, […]) is listed as -31.26%. Turning to `O=C(NCC1CC1)[C@H]1C[C@@H]2CN(S(=O)(=O)Cc3ccccc3)C[C@H]1O2`, the “Percent Effect” value (30 µM, 30.03 µM) is given as -18.74%. Turning to `O=C(NCC(F)(F)F)NC1CCCc2c1cnn2CCO` (configuration not stated), the “Percent Effect” value (30 µM, 30.03 µM) is 3.56%. Same read-out and setting: as for `O=C(NCC1CCCCC1)NC1CCCc2c1cnn2CCO` (configuration not stated), the figure is -28.76%; as for `O=C(NC1CCCCC1)NC1CCCc2c1cnn2CCO` (configuration not stated), 61.21%; as for `COc1ccc(CN2CCc3ncnc(C4CC4)c3CC2)cc1.O=C(O)C(F)(F)F`, -6.255%.

For `Cc1nc(C)n(CC2CCCCN2Cc2nc3ccccc3o2)n1` (configuration not stated), the “Percent Effect” value is, setting by setting: (30.3 µM, […]) -29.61%; (10 mM, 10 mM as filed; unlikely as a test dose) -25.93%. In the case of `Cc1cc(N2CCCC3(CN(C)C(=O)O3)C2)c2cc3c(cc2n1)OCO3` (configuration not stated), the “Percent Effect” value (30 µM, 30.03 µM) is -17.57%. With `Cc1cc(N2CCC(O)(CN(C)C)C2)c2cc3c(cc2n1)OCO3` (configuration not stated), the “Percent Effect” value (30 µM, 30.03 µM) came to 101.2%. Still for that read-out and setting: as for `Cc1cc(N2CCCC(O)(CN(C)C)C2)c2cc3c(cc2n1)OCO3` (configuration not stated), the figure is 17.65%; as for `CN(C)C[C@H]1OC[C@@H]2CCN(S(=O)(=O)c3ccc(F)cc3)C[C@@H]21.O=C(O)C(F)(F)F`, -20.07%. Regarding `Cn1cncc1CN1CCC2(CC1)COCCN(S(C)(=O)=O)C2.O=C(O)C(F)(F)F`, the “Percent Effect” value (30.3 µM, […]) is -5.891%. Take `CC(=O)N1CCC(CCc2ccnc(NC(=O)c3ccccn3)c2)CC1`: the “Percent Effect” value (30.3 µM, […]) is 56.75%. Turning to `Cl.Cl.O=C([C@H]1CCCN1)N1CC2(CCNCC2)c2cc(Cl)ccc21`, the “Percent Effect” value (30.3 µM, […]) is reported as 11.24%. Still for that read-out and setting: as for `CCOC(=O)N1CC2(CCNCC2)c2cc(Cl)ccc21.Cl`, the figure is 80.77%. Still for that read-out and setting: as for `CC(C)C[C@H](N)C(=O)N1CC2(CCNCC2)c2cc(Cl)ccc21.Cl.Cl`, the figure is 46.04%; as for `COc1cc(C2Nc3cc(Cl)ccc3C3=NCCN32)cc(OC)c1OC` (configuration not stated), 19.53%. Take `O=C(O)C(F)(F)F.O=C(O)C(F)(F)F.O=C([C@H]1C[C@H]2OCC[C@H]2N(Cc2ccccc2F)C1)N1CCCCO1`: the “Percent Effect” value (30.3 µM, […]) was -61.9%.

Turning to `Cc1oncc1C(=O)N1CC2CC1(C(=O)N(C)C)C2`, the “Percent Effect” value (30.3 µM, […]) is -15.18%. The same measure, in the same setting: as for `CN1CCN(c2ncnc3c2CCN(S(=O)(=O)C2CC2)CC3)CC1.O=C(O)C(F)(F)F`, the figure is -13.78%. Take `O=C(C[C@@H]1COC[C@H]2CN(C(=O)c3ccccn3)C[C@@H]12)N1CCCC1.O=C(O)C(F)(F)F`: the “Percent Effect” value (30 µM, 30.03 µM) is reported as -14.99%. With `CC1=C[C@@H](CN2CCN(C)CC2)[C@H](C(C)C)C[C@H]1Cc1nnc(C)o1`, the “Percent Effect” value (30 µM, 30.03 µM) is reported as 28.22%.

Take `Cc1ccc(C(=O)NCc2ccnc(C3CCCOC3)n2)s1` (configuration not stated): the “Percent Effect” value (30.3 µM, […]) is 49.43%. Consider `CN(C)C(=O)COCC1CN(S(C)(=O)=O)Cc2ncn(C)c21.O=C(O)C(F)(F)F` (configuration not stated), for which the “Percent Effect” value (30.3 µM, […]) is reported as -29.75%. Regarding `COc1ccccc1CN1CCCCC1c1n[nH]cc1-c1cc(C)no1.Cl` (configuration not stated), the “Percent Effect” value (30.3 µM, […]) turned out to be 99.66%. `CS(=O)(=O)N1CCO[C@@H]2CN(C(=O)N3CCOCC3)CC[C@@H]2C1`: the “Percent Effect” value (30.3 µM, […]) is recorded as -93.06%.

Regarding `CCOc1ncccc1CNC(=O)NC1CCOc2ccccc21` (configuration not stated), the “Percent Effect” value (30.3 µM, […]) is -12.87%. Take `N#Cc1c(Cl)nsc1NCc1ccnc(OCC(F)(F)F)c1`: where the note is “30 µM, 30.03 µM”, the “Percent Effect” value is given as -8.155%.

Consider `CN(C)c1ncc(-c2ccc(F)cc2)c(C2CNCCO2)n1.Cl` (configuration not stated), for which the “Percent Effect” value (30.3 µM, […]) was 29.73%. Still for that read-out and setting: the figure for `CS(=O)(=O)N1CCO[C@H]2[C@@H](Oc3ncccc3F)CC[C@@H]21.O=C(O)C(F)(F)F` is 12.73%; for `FC1(F)CCN(Cc2ccncc2)CC12CCN(c1cnccn1)C2.O=C(O)C(F)(F)F.O=C(O)C(F)(F)F.O=C(O)C(F)(F)F` (configuration not stated) it is 6.608%.

Regarding `Cc1ccc(CN2C[C@H](NC(=O)c3nccn3C)[C@H]3OCCC[C@H]32)o1`, the “Percent Effect” value (30.3 µM, […]) is -18.85%.

Take `CN(C)c1ccc(CN(CCCn2ccnc2)Cc2c[nH]cn2)cc1.O=C(O)CC(O)(CC(=O)O)C(=O)O`: the “Percent Effect” value (30.3 µM, […]) was 101.7%. In the case of `O=C(O)C(F)(F)F.O=C1N(CC2CC2)CCC12CCN(c1ncccn1)CC2`, under “30.3 µM, […]”, the “Percent Effect” value is listed as -19.41%.
